Screening data from PubChem.
This is a sample that favours compounds with a hit; in the whole collection about 1.2% have one here.
cytoskel mod: modifiers of F-actin cytoskeleton organization, primary screen, imaging, HUVEC, phalloidin staining, high-content imaging | 0.18% of 91,000 active | inhibition, % at 2 µM | HUVEC TNFa F-actin phalloidin imaging;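 active = inhibition above the batch mean plus 3 SD and confirmed as a hit by visual image inspection, cut at about 30% in these data, passing the limit was not always enough; inconclusive = above the inhibition threshold but rejected on visual inspection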
sdo1 growth: growth rescue of sdo1-depleted yeast, primary screen, S. cerevisiae, bone marrow failure model | S. cerevisiae sdo1-depleted JHY4D growth rescue, OD600 30 h; active compounds read high; pdr5 snq2 efflux-pump mutant strain | z-score at 10 µM | 0.21% of 140,000 active | AID 817, 2007;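 active = z-score above 3 at both the 24 hr and the 30 hr optical density reads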
HUVEC tox TNFa: cytotoxicity in TNFa-stimulated HUVEC, primary screen, cytotoxicity control for VCAM1 expression modulator project, imaging, Hoechst nuclei count | 0.17% of 93,000 active | HUVEC TNFalpha-stimulated, Hoechst cell count | cell count reduction, % at 2 µM;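 active = cell count reduction exceeding the screen mean by over 5 SD, scaled to untreated wells per plate, cut at about 78% in these data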;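 also: cells counted after 24 h of TNF alpha exposure following the 1 h pretreatment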
E-sel TNF inh: E-selectin induction blockers in HUVEC – imaging, immunofluorescence, high content, primary screen. HUVEC TNFa-induced E-selectin immunofluorescence. 0.71% of 120,000 active. inhibition, % at 2 µM;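 active = inhibition above the batch mean plus 3 SD, and confirmed as a hit on visual image review, cut at about 43% in these data; inconclusive = passes the inhibition cutoff but fails visual image review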
VCAM1 TNFa inh: inhibitors of TNFa-induced VCAM1 expression, primary screen, imaging, HUVEC, TNFa stimulus, immunofluorescence; HUVEC TNFa-induced VCAM-1 immunofluorescence, high-content imaging; inhibition, % at 2 µM; 0.48% of 95,000 active;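 active = inhibition above the batch mean plus 3 SD, with images confirmed as a hit by eye, cut at about 37% in these data; inconclusive = inhibition above that limit but hit not confirmed in images; inactive = inhibition not above that limit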
Phagocytosis inh: inhibitors of macrophage phagocytosis, primary screen, imaging, J774A.1 cells, IgG beads | inhibition, % at 5 µM | J774A.1 macrophage IgG-bead phagocytosis | 0.07% of 110,000 active;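 active = inhibition above the mean of the plate negative controls plus 5 SD, cut at about 13% in these data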;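 also: phagocytic index as fraction of beads internalized from green versus red external bead signal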
A number is an active result; i = inactive; ? = inconclusive; nt = not tested or not shown; + = active, no number.

SMILES	cytoskel mod	sdo1 growth	HUVEC tox TNFa	E-sel TNF inh	VCAM1 TNFa inh	Phagocytosis inh
O=S(=O)(Nc1ccccn1)c1ccc(Cl)c2ccccc12	nt	nt	nt	82	nt	nt
CC(=O)N1CC(=O)N=C1SCC(=O)Nc1nc(-c2ccccc2)c(-c2ccccc2)s1	nt	i	nt	nt	nt	i
CCc1c(C)c(C#N)c2nc3ccccc3n2c1Cl	nt	i	nt	67	nt	i
CCOc1ccc(N2C(=O)CSC2c2ccncc2)cc1 (centres undefined)	i	i	i	i	91.3	nt
O=C(NCC1CCCN(C(=O)NCc2ccccc2)C1)c1ccc2c(c1)OCO2 (centres undefined)	nt	nt	nt	i	nt	nt
Cc1ccc(C)c(NC(=O)Cn2nc(C(F)(F)F)cc2C2CC2)c1	i	i	i	i	i	i
Cn1c(CCNC(=O)c2ccco2)nc2cc(NC(=O)C3CCCCC3)ccc21	i	i	i	i	i	nt
CCn1c(SCc2nc(CC(=O)Nc3ccccc3OC)no2)nnc1-c1cccs1	i	i	i	100	i	i
CCc1n[nH]c2c1C(=O)CC(C)(C)C2	i	i	i	53.9	i	i
CCOc1cc(CNc2ccc3c(c2)OCCO3)cc(Br)c1OC	39	i	i	i	i	i
O=C(CCn1c2c(c3ccccc31)CCCC2)NNC(=O)c1ccccc1[N+](=O)[O-]	nt	i	nt	81	nt	i
Nc1c(C(=O)NC2CCCC2)c2nc3ccccc3nc2n1N	47	i	i	nt	i	i
CCn1cc(S(=O)(=O)CC(=O)Nc2cc(C)ccc2C)c2ccccc21	i	i	i	62	i	i
Cc1nc2c(sc3nc4c(cc32)COC(C)(C)C4)c(=O)n1Cc1ccccc1	i	i	i	i	i	i
Cc1nc2ccccc2n1CC(O)COCC1CC=CCC1 (centres undefined)	i	i	96	i	i	nt
O=C(NS(=O)(=O)Oc1ccc(Cl)cc1)OC[C@@H]1CCCN2CCCC[C@H]12	nt	i	nt	nt	nt	i
O=C(/C=C/c1ccccc1)NC(=S)Nc1ccccc1C(=O)NC1CCCCC1	nt	i	i	i	i	nt
COc1ccc(S(=O)(=O)NCc2csc(-c3cccnc3)n2)cc1	i	i	i	70	i	i
CCCNC(=O)C1CCN(c2cc(-c3ccccc3)nc3ncnn23)CC1	nt	nt	nt	i	nt	nt
CC(=O)Nc1ccc2c(c1)CN(c1cc(C)ccc1C)CO2	nt	i	nt	i	nt	i
COCCCNCCCCOc1ccc(OCc2ccccc2)cc1	nt	nt	nt	66.1	nt	nt
CCOC(=O)N1CCc2c(sc3c2c(=O)n(Cc2ccccc2)c(=O)n3Cc2cccc(C)c2)C1	nt	i	nt	88	nt	nt
O=C(/C=C/c1ccc(F)cc1)NC(=S)Nc1ccccc1C(=O)NC1CCCCC1	nt	i	i	53.5	i	nt
O=C(c1ccc(Cl)cc1)n1c(NCc2ccccc2)n[nH]c1=S	nt	nt	nt	i	nt	nt
Cc1ccc(Nc2nc(N)nc(CN3CCN(c4ccccc4)CC3)n2)cc1Cl	i	i	i	i	i	+
SMILES	cytoskel mod	sdo1 growth	HUVEC tox TNFa	E-sel TNF inh	VCAM1 TNFa inh	Phagocytosis inh
COc1ccc(C2CC(O)(C(C)(C)O)NO2)cc1 (centres undefined)	nt	i	i	47	i	i
CCOC(=O)C1=C(SCC)c2cc3c(n2C1=O)CCCC3	30	i	i	i	i	nt
COc1ccc(N2CCN(Cc3nc(N)nc(Nc4ccc(C)c(Cl)c4)n3)CC2)cc1	i	i	i	i	i	i
CCOC(=O)CSc1nc2cc(OC)ccc2cc1C#N	i	i	i	99.9	i	i
CCOC(=O)N1CCC(NC(=O)c2ccc(CNS(=O)(=O)c3ccc(F)cc3)cc2)CC1	76	i	i	nt	i	i
Cc1ccc(C(=O)Nc2ccc(O)cc2C(=O)O)cc1C	nt	i	i	i	i	i
COc1cc(C(=O)N2CCN(c3cccc(C)c3C)CC2)cc(OC)c1OC	i	i	i	nt	i	nt
COc1cc(CN2CCN(c3cc(C)ccc3C)CC2)cc([N+](=O)[O-])c1O	i	nt	i	i	i	nt
O=C(O)COc1ccc(/C=N/n2cnc3scc(-c4cccs4)c3c2=O)cc1	nt	i	nt	92.8	nt	i
CC1=Nc2ccccc2/C1=C/c1c(N)n2c(S(=O)(=O)CC(C)C)nsc2nc1=O	nt	nt	nt	96	nt	nt
CC(=O)c1cccc(NC(=O)c2cc(-c3ccc(F)cc3)on2)c1	i	i	i	nt	71	i
Cc1snc(SCC(=O)c2ccc(Cl)cc2)c1C#N	i	i	i	i	i	i
CCC(C(=O)NCc1ccco1)N(C(=O)CNS(=O)(=O)c1ccccc1)c1ccccc1C (centres undefined)	nt	nt	nt	i	nt	nt
C1CCC(c2nn3c(-c4n[nH]c5c4CCC5)nnc3s2)CC1	i	i	i	i	i	i
COc1ccccc1/C=C1\CCCC2=C1Nc1nnnn1C2c1ccccc1OC (centres undefined)	nt	i	nt	i	nt	nt
Cc1cc(C)c(S(C)(=O)=O)c(NN)n1	nt	nt	nt	i	nt	nt
CS(=O)(=O)N(CC(=O)NCc1ccncc1)C1CCCCC1	nt	nt	nt	i	nt	nt
COc1ccc(NS(=O)(=O)c2ccc(N3CCCC3)c(NC(=S)Nc3cccc(S(=O)(=O)N(C)C)c3)c2)cc1	nt	i	nt	i	nt	i
CC(=O)Nc1ccc(NC2(C)C(=O)c3ccccc3C2=O)cc1	i	i	88	nt	93	i
CCOc1cc(/C=N\NC(=O)Cc2ccccc2)ccc1OCC(=O)Nc1ccc(C)c(C)c1	i	i	i	i	52.3	i
CC(NC(=S)NCCCN1CCOCC1)C12CC3CC(CC(C3)C1)C2 (centres undefined)	nt	nt	nt	i	nt	nt
O=C1C2C3c4ccccc4C(c4ccccc43)C2C(=O)N1Cc1ccccn1 (centres undefined)	nt	nt	nt	i	nt	nt
COc1ccccc1N(Cc1ccccc1)S(=O)(=O)c1cccc(C(=O)Nc2ccc(C(C)=O)cc2)c1	nt	i	nt	65	nt	i
c1ccc(CSc2nnc(-c3cccs3)o2)cc1	i	i	i	i	i	i
CCOC(=O)Cc1c(C)nc2c(-c3ccccc3)c[nH]n2c1=O	nt	i	nt	96	nt	i
SMILES	cytoskel mod	sdo1 growth	HUVEC tox TNFa	E-sel TNF inh	VCAM1 TNFa inh	Phagocytosis inh
COc1ccc(C)cc1-n1nnnc1SCc1cn2ccsc2n1	i	i	i	nt	i	nt
c1cncc(-c2nnc(-c3ccco3)o2)c1	i	i	i	i	i	i
CN(c1ccccc1)S(=O)(=O)c1ccc(NC(=S)Nc2ccccc2)cc1	i	i	i	87	i	nt
Cc1ccc(-c2nc(NC(=O)c3nn(C)cc3[N+](=O)[O-])sc2C)cc1C	i	i	i	100	89	i
CCOC(=O)c1cnc2cc3c(cn2c1=O)CCCC3	i	i	i	i	i	nt
COc1ccccc1NC(=O)c1ccc(S(=O)(=O)N2CCCC2)cc1	i	i	i	99.5	i	nt
CSc1cccc(NC(=S)N2CCC(N(C)C3CCCC3)CC2)c1	nt	nt	nt	i	nt	nt
CCOC(=O)C1CCN(C(=O)CNC(=O)OC(C)(C)C)CC1	i	i	i	i	i	i
COc1cccc(C(=O)Oc2cc(-c3ccccc3)no2)c1	i	i	i	i	i	165
